The supplement of paper PMC10723795
± gives the standard deviation of the averaged measurements.

These compounds were tested on RPE1 (assay: nucleolar normality score relative to DMSO (fraction of DMSO control); RPE1 is a non-cancer human cell line; higher = more normal nucleoli (less nucleolar stress)).
Protocol: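 Selected screen hits were validated in hTERT lines (BJ5TA, CHON-002, RPE1) and cancer lines (DLD1, HCT116). Cells were immunostained for nucleolin and UBF and the nucleolar normality score was measured per field of view, with 4 fields per drug. Scores are normalized to each cell line's own DMSO control. Dose and time are not stated for this panel.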

Row | Structure (SMILES) | nucleolar normality score
1 | CC[C@@]1(O)C(=O)OCc2c1cc1n(c2=O)Cc2cc3ccccc3nc2-1 [Camptothecin] | 0.413 ± 0.024
